Source: PubChem
HCMV inh: qHTS Assay for inhibitors of the human cytomegalovirus (HCMV) | HFF cells, HCMV-luciferase reporter, 72 h; active compounds read low | hit rate 4.5% among 410,000 | activity change, negative = inhibition, % at 57.5 µM | AID 1259415, 2018; in the data active means activity change below about -60%; inconclusive means no clear call, values can overlap the other calls; inactive means above about -39%
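Human foreskin fibroblasts infected with luciferase-reporter HCMV at MOI 1 PFU/cell, compounds at two doses. Luciferase measured 72 h post infection; normalized to buffer-only basal and Salinomycin (10uM) controls.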
Sm TGR inh: qHTS Assay for the Inhibitors of Schistosoma Mansoni Peroxiredoxins; purified TGR, DTNB reduction, TNB absorbance 405 nm; AID 485364, 2010; Potency, µM (series often up to 114 µM), without a hit: at the highest dose activity change, negative = inhibition, hits mostly inhibitors; Schistosoma mansoni thioredoxin glutathione reductase (TGR), Q962Y6; hit rate 3% among 360,000; further: potency means the concentration at half of the fitted maximal effect; nearly all actives have a fitted effect of over 60% in size
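Kinetic colorimetric format: TGR-catalysed, NADPH-driven DTNB reduction monitored via TNB absorbance. Enzyme dispensed at 20 nM; compound exposure 15 min at room temperature before reaction start.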
FBPA Giardia inh: qHTS Assay for Inhibitors of Fructose-1,6-bisphosphate Aldolase from Giardia Lamblia; Potency, µM (titrated, usually from 59.6 µM), without a hit: at the highest dose activity, negative = inhibition, most hits filed as inhibitors; hit rate 0.71% among 290,000; AID 2451, 2010; A8B2U2; purified Giardia FBPA; further: potency means the concentration at half of the fitted maximal effect; nearly all actives have a fitted effect of over 55% in size
Target sequence (A8B2U2 whole entry, looked up): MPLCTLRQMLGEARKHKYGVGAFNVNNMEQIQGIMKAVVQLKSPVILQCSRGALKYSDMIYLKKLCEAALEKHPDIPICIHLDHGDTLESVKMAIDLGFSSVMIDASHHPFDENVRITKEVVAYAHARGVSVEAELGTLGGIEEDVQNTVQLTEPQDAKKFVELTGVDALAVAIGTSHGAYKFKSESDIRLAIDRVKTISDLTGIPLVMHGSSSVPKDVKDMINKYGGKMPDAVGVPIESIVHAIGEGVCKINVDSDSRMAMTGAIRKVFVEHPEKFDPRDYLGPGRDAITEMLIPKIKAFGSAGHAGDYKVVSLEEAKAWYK
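40 nM FBPA preincubated 10 min at RT with compound (up to 57.5 uM final), then substrate plus GAPDH/TPI/NAD/arsenate coupling and diaphorase/resazurin added. Fluorescence read after 20 min at RT, 525/598 nm.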
Pf growth 48h: Primary qHTS for delayed death inhibitors of the malarial parasite plastid, 48 hour incubation | P. falciparum luciferase growth in erythrocytes, 48 h | Potency, µM (top dose mostly 28.7 µM), inactives show at the top dose activity change, negative = inhibition, usual class: inhibitors | hit rate 5.9% among 310,000 | AID 504832, 2011; further: potency means the concentration at half of the fitted maximal effect
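Firefly luciferase activity from engineered P. falciparum reports growth; inhibitors lower the luminescent signal. Cultures contained 2% hematocrit erythrocytes at 0.1% final parasitemia.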
Pf growth 96h: Primary qHTS for delayed death inhibitors of the malarial parasite plastid, 96 hour incubation; P. falciparum luciferase reporter growth, 96 h; hit rate 6.9% among 320,000; Potency, µM (highest dose often 28.7 µM), without a hit: top-dose activity change, negative = inhibition, actives largely listed as inhibitors; further: potency means the concentration at half of the fitted maximal effect
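Two-generation exposure (96 h) targets delayed-death phenotype. Reporter parasites carrying integrated firefly luciferase, in red cells at 2% hematocrit and 0.05% parasitemia final, kept at 37 C, 5% CO2; luminescence loss indicates inhibition.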
* = called active by the depositor; ? = inconclusive; nt = not tested or not shown; [ ] = another dose, or the depositor's remark. Hits are enriched below; roughly 14% of the tested compounds scored in any of these assays. Unless noted, the call rests on the fitted dose curve; in most records, active means well fitted curve in the direction sought with a large enough effect; inconclusive means small, poorly fitted or top-dose-only effect, or another doubt; inactive means no such curve, though single readings can be large; an effect the other way counts as inactive or inconclusive. On the % scale 0 is the no-effect control and ±100 the full control effect.

SMILES | HCMV inh | Sm TGR inh | FBPA Giardia inh | Pf growth 48h | Pf growth 96h
Cc1noc(C)c1-c1ccc2ncnc(NCc3cccc(-c4ccccc4)c3)c2c1 | nt | 0% | 6% | ? | 3.7µM*
Cc1sc(NC(=O)c2ccco2)c(C(c2ccncc2)N2CCOCC2)c1C (stereo not drawn) | -32 | 0% | 13% | 10µM* | ?
Clc1ccc(/C=C/c2ncc[nH]2)c(Cl)c1 | 110 | 1% | -9% | ? | ?
C/C(=C\C(=O)OCC(=O)NCc1ccccc1)C(=O)OCC(=O)NCc1ccccc1 | -3 | -9% | -6% | -6% | 33%
COc1ccc(C)cc1Nc1c2c(nc3ccccc13)CCC2 | -88* | 4% | 6% | nt | 49%
Cc1ccc(F)c(NC(=O)/C(C#N)=C(\O)c2ccc(C(C)(C)C)cc2)c1 | -63* | -2% | -8% | 61% | 46%
N#Cc1c(-c2ccccc2)ccn(Cc2ccccc2Cl)c1=O | -2 | 0% | -10% | ? | 15µM*
CC(C)CN1CCN(Cc2c[nH]c3ccccc23)CC1CCO (stereo not drawn) | 28 | -22% | 8% | 9% | 9.3µM*
CC(C)S(=O)(=O)c1csc(NC(=O)Nc2ccc(Cl)cc2)c1 | -38 | 0% | 1% | ? | 10µM*
CCc1nc(Nc2ccc(F)c(Cl)c2)c2c3c(sc2n1)CCCC3 | ? | 5% | nt | nt | nt
Cc1ccc(C(NC(=O)c2ccccc2)C(Cl)Cl)cc1 (stereo not drawn) | 25 | -12% | 1% | ? | 4.1µM*
COC(=O)[C@H]1[C@H](CO)[C@H]2Cn3c(ccc(Br)c3=O)[C@H]2N1C(=O)c1ccccn1 | 11 | nt | nt | nt | nt
COC(=O)c1ccc(N2C(=O)CC(N(C)Cc3ccccc3)C2=O)cc1 (stereo not drawn) | -15 | -4% | 5% | 14% | 0.29µM*
COC(=O)c1ccc(C(NC(=O)OCc2ccccc2)/C(F)=C/[C@@H](C)C(=O)N[C@@H](CO)Cc2ccccc2)cc1 (stereo partly drawn) | nt | nt | 2% | nt | nt
CCOn1c(-n2nc(C)cc2C)nc2ccccc2c1=O | -26 | -7% | 0% | -6% | nt
CCCCOc1cccc(C(=O)Nc2cc3nn(-c4ccc(F)cc4)nc3cc2C)c1 | 20 | 0% | nt | nt | nt
CC(=O)c1ccccc1OC(=O)c1ccc([N+](=O)[O-])o1 | 106 | 16µM* | -26% | 45% | 52%
O=C(CCCc1c[nH]c2ccccc12)N[C@@H](Cc1c[nH]c2ccccc12)C(=O)O | 19 | 1% | 6% | 9.3µM* | 8.3µM*
Cc1sc2nc(CN3CCOCC3)nc(Cl)c2c1C | -17 | -22% | 11% | -26% | ?
O=C(Nc1cccc(F)c1)N1CCCC2(CCN(C(=O)Oc3ccccc3)CC2)C1 | nt | nt | -4% | nt | nt
O=C(NCCSSCCNC(=O)c1ccccc1)c1ccccc1 | -27 | nt | nt | nt | nt
CN1c2ccccc2C(C)(C)C12C=Cc1cc(O)ccc1O2 (stereo not drawn) | -38 | ? | -29% | ? | ?
Cc1ccc(O)c(NC(=O)c2cc(-c3ccccc3Cl)on2)c1 | 51 | 4% | 12% | ? | ?
CCN1CCN(CCNC(=O)c2ccc(/C=C3/Sc4ccccc4N(Cc4cccc(Cl)c4)C3=O)cc2)CC1 | -103* | 6% | 1% | ? | ?
COc1ccc2cc(C(=O)N/N=C/c3sc4ccccc4c3O)ccc2c1 | -98* | 3% | ? | ? | 40%
SMILES | HCMV inh | Sm TGR inh | FBPA Giardia inh | Pf growth 48h | Pf growth 96h
CC(C)NC(=O)C(=O)NNC(=O)CCc1ccccc1 | -28 | 79% | -17% | 25% | ?
C[C@@H]1CN([C@H](C)CO)C(=O)Cc2cc(NC(=O)Cn3cnnn3)ccc2O[C@@H]1CN(C)Cc1ccc(Cl)c(Cl)c1 | 0 | nt | nt | nt | nt
CCN(CC)CCCNC(=O)C1CCN(C(=O)c2oc3cc4sc(N(C)C)nc4cc3c2C)CC1 | 3 | -24% | -17% | -17% | 12µM*
CCOc1cccc(CN2CCCC(N3CCc4cc(OC)c(OC)cc4C3)C2)c1O (stereo not drawn) | 12 | -10% | -18% | ? | ?
CC1CCC(N2CCN(C(=O)c3ccccc3F)CC2)CC1 (stereo not drawn) | 5 | 7% | ? | 0% | 12µM*
COc1ccc(C(=O)Nc2ccc(Cl)cc2C(=O)NCc2ccco2)cc1OC | -11 | -24% | -8% | 10µM* | 22%
CC(C)C(=O)NC(C)C(c1cccs1)N1CCN(c2ccccc2)CC1 (stereo not drawn) | -9 | -23% | 1% | ? | ?
COc1ccc2nc(NC(=O)Nc3ccccc3)sc2c1 | 24 | 7% | -3% | -10% | ?
O=C(NCC1COCCO1)c1ccc(OC2CCN(CCc3ccccc3)CC2)cc1 (stereo not drawn) | 38 | -4% | 5% | 1% | 2%
Cc1cc(C)n(-c2nc3ccccc3c(=O)n2OCC#N)n1 | -89* | 5% | 8% | 1.3µM* | 0.37µM*
COCC(C)OC(=O)c1c(N)n(CC(C)C)c2nc3ccccc3nc12 (stereo not drawn) | ? | -14% | -10% | 12µM* | nt
Cc1ccc(NC(=O)c2cc(Cl)nc3ccccc23)cc1 | -16 | 8% | -4% | 4% | 135%
O=C(O)CCSc1nc2ccccc2n1Cc1ccccc1 | -5 | -1% | 9% | -9% | 2.9µM*
O=C(NCC1CCCCC1)C1(CC2CC(c3cccc(Br)c3)=NO2)CCNCC1 (stereo not drawn) | -27 | 45µM* | 4% | -64% | ?
COc1cc(NC(=O)c2cccc(Cl)c2Cl)ccc1NC(=O)c1cc2ccccc2o1 | -26 | 8% | nt | nt | nt
O=C(COc1ccccc1)NC(=S)Nc1cccc(NC(=O)c2ccccc2Cl)c1 | -64* | -5% | -7% | 11% | 236%
CC(/C=N\NC(=O)Cn1c(C)nc2ccccc21)=C\c1ccccc1 | -86* | -22% | -7% | 16% | 32%
C=CCN(c1ccccc1)S(=O)(=O)c1cccc(C(=O)Nc2ccc(N3CCOCC3)cc2)c1 | ? | 3% | nt | 2% | ?
O=C(c1ccco1)N1CCN(C(=O)c2sccc2-c2ccccc2)CC1 | -25 | 40µM* | 9% | ? | ?
COc1ccc(NC(=O)CCNC(=O)c2ccco2)cc1S(=O)(=O)N(C)C | 2 | -3% | -1% | 5% | -13%
CSc1ccccc1C(=O)N1CCC2(CC1)CC(=O)c1ccccc1O2 | 14 | 1% | nt | -12% | -20%
CC(=O)c1ccc2noc(-c3ccc(Cl)cc3)c2c1 | -62* | 28µM* | 2% | -7% | -2%
NC(=S)N/N=C/c1ccc(-c2cc(Cl)ccc2Cl)o1 | -24 | -35% | -7% | nt | 4.7µM*
